Vc quorum ag – inducers of Vibrio cholerae quorum light production without autoinducers, primary screen, BH1578 luxS cqsA deficient, single point; V. cholerae BH1578 lux reporter, luminescence, 6 h; activation, % at 18.7 µM; hit rate 0.16% among 350,000; AID 588436, 2011; in the data active = activation mostly above about 9.7%, no sharp cut-off; inconclusive = no clear call, values can overlap the other calls; inactive = mostly below about 3.7%
BoNT A protease – BoNT/A light chain protease inhibitors, primary screen, biochemical, flow cytometry, MLPCN library | multiplex microsphere protease substrate cleavage | inhibition, % at 10 µM | hit rate 0.17% among 360,000 | AID 588499, 2011; note: plate controls were buffer without enzyme for full effect and enzyme alone for no effect
Autofluor counter – compound fluorescence in toxin protease inhibitor counterscreen; compound autofluorescence counterscreen, microsphere flow cytometry; stronger effect = higher value; fluorescence intensity (concentration not given with the values); hit rate 3.1% among 360,000; AID 624483; in the data active = fluorescence intensity above about 16000; inconclusive = no clear call, values can overlap the other calls
Anthrax LF prot – Bacillus anthracis LF protease inhibitors, primary screen, biochemical, multiplex microsphere, MLPCN library. multiplex microsphere protease cleavage assay. hit rate 0.12% among 360,000. inhibition, % at 10 µM. Lethal factor (Bacillus anthracis), P15917; note: plate controls were buffer without enzyme for full effect and enzyme alone for no effect
BoNT F protease – BoNT/F light chain protease inhibitors, primary screen, biochemical, flow cytometry, MLPCN library. Botulinum neurotoxin type F light chain protease (Clostridium botulinum). Multiplex microsphere protease cleavage assay. inhibition, % at 10 µM. hit rate 0.22% among 360,000. AID 588497, 2011; in the data active = inhibition above about 35%, passing the limit was not always enough; inconclusive = no clear call, values can overlap the other calls; note: plate controls were buffer without enzyme for full effect and enzyme alone for no effect
MazF activator – activators of E. coli MazEF toxin-antitoxin RNase, primary screen, biochemical, fluorescence, uHTS; Endoribonuclease toxin MazF (Escherichia coli (strain K12)), P0AE70; FAM/BHQ RNA-DNA oligo cleavage fluorescence, 5 h; activation, % at 20 µM; hit rate 0.32% among 350,000; AID 504720, 2011; in the data active = activation above about 50%
Target sequence (P0AE70 whole entry, looked up): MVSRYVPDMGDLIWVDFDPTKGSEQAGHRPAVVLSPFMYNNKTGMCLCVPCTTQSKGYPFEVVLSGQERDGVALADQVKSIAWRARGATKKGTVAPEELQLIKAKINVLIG
An asterisk follows results filed as active; i = inactive; ? = inconclusive; . = no result given. Only some compounds are listed: those with a hit (about 3.9% of all), similar ones and a draw of the others. Cut-off read from the data, not from the text of the source, unless noted: active = inhibition above about 30%; inconclusive = no clear call, values can overlap the other calls; inactive = below that.

SMILES | Vc quorum ag | BoNT A protease | Autofluor counter | Anthrax LF prot | BoNT F protease | MazF activator
CC1CN(C2CCN(C(=O)c3ccccc3)CC2)CC(C)O1 (stereo not given) | 3 | 0 | 16799* | -2 | 1 | 4
O=C(NCCc1ccccn1)c1nc(Cn2cc(Br)cn2)no1 | -1 | 3 | 4214 | -3 | 3 | 11
O=C(c1ccccc1Cl)N(C(=O)c1ccccc1Cl)c1nccc(-c2cccs2)n1 | 0 | 0 | 9665 | -10 | 0 | -8
Cc1nc2ccc(NC(=O)Cc3ccccc3F)cc2s1 | 0 | -1 | 3380 | 0 | 2 | 8
CCOc1cccc(C=Nc2cc(C)cc(C)c2O)c1O | 1 | ? | 22996* | -1 | 4 | 12
CCn1c(CNC(=O)c2cccs2)nnc1SCC(=O)NCCc1ccccc1 | i | ? | 24231* | -2 | 1 | 1
Cc1ccc(C(=O)O/N=C(\N)c2cccc([N+](=O)[O-])c2)cc1 | i | -1 | 19951* | -1 | -2 | -2
CCOc1ccc(NC(=O)NC2CCCCCCC2)cc1 | i | -3 | 6558 | -1 | -7 | -4
CC(C)OC(=O)c1cccnc1SCc1cc(=O)n2ccccc2n1 | -3 | -2 | 24425* | 0 | -5 | 0
COc1ccc(OC)c(-n2nnnc2SCC(=O)Nc2ccc3c(c2)OCCO3)c1 | i | 1 | 5394 | -3 | -3 | -1
O=C(CSc1nnc2scc(-c3ccccc3)n12)Nc1nsc(-c2ccccc2)n1 | 0 | 1 | 20413* | 0 | 2 | -10
CC(C)C[C@@H](CN1CCCC1CN1C(=S)NC[C@@H]1Cc1ccccc1)N1C[C@H](Cc2ccccc2)N(CCc2ccccc2)C1=S (stereo not given in full) | . | 1 | 4578 | -2 | 8 | .
O=C(Cn1nnc(-c2ccccc2)c1COc1ccc2ccccc2c1)NCC1CC1 | 0 | -1 | 3940 | -5 | -4 | .
COc1cccc2cc(C(=O)C3=C(O)C(=O)N(CCN(C)C)C3c3ccc(Cl)cc3)oc12 (stereo not given) | i | ? | 3918 | 30* | ? | 4
Cc1ccc(-n2nnnc2-c2ccccc2)cc1 | i | 0 | 4186 | -3 | -3 | -2
COc1ccc(-c2nnn(Cc3nn[nH]n3)n2)cc1OC | 0 | -1 | 5566 | -6 | -5 | 5
CC1=CC(c2ccc(Cl)cc2)n2nc(NS(=O)(=O)c3ccc(C)cc3)nc2N1 (stereo not given) | i | 1 | 23033* | -2 | -2 | 2
CCc1cc(C(=O)N(C)CC(=O)N(CC(C)C)c2c(N)n(CC(C)C)c(=O)[nH]c2=O)sc1C | 1 | 2 | 5697 | -4 | -4 | 5
O=C(CCCn1c(SCC(=O)c2ccc(O)c(O)c2)nc2ccccc2c1=O)NCC1CCCO1 (stereo not given) | i | 0 | 23404* | 2 | -1 | 7
O=C(O)CCSc1nc2ccccc2s1 | i | 2 | 22416* | -4 | 1 | 4
CCn1nnc(C(=O)O)c1C(=O)O | i | ? | 16922* | -5 | -4 | 6
O=C(Nc1ccc(S(=O)(=O)Nc2ncccn2)cc1)c1ccccc1Br | -1 | 1 | 4293 | -4 | -11 | 1
CCCCc1c(-c2cccc(Cl)c2)ncn1CCc1ccccc1OC | . | 0 | 5977 | -2 | -1 | .
CCOC(=O)C1=C(C)OC(N)=C(C#N)C1c1ccsc1 (stereo not given) | i | 18 | 17866* | -9 | 16 | -3
CCOC(=O)N1CCN(C(=O)c2ccc(N(C)S(=O)(=O)c3ccc(C)cc3)cc2)CC1 | -1 | -1 | ? | 2 | -3 | -5
SMILES | Vc quorum ag | BoNT A protease | Autofluor counter | Anthrax LF prot | BoNT F protease | MazF activator
Cc1cc(C(=O)OCC(=O)NC(C)(C)C)c2ccccc2n1 | 0 | ? | 16530* | 0 | -2 | 6
CN(Cc1ccccc1)c1nccn2ccnc12 | i | 0 | 2892 | -9 | 6 | .
COc1cccc(C2CC(=O)C3=C(C2)Nc2ccccc2N(C(=O)CCC(=O)O)C3c2ccc(F)cc2)c1 (stereo not given) | 8 | -1 | 4275 | -7 | -6 | -10
CCn1c(CNC(=O)c2cccs2)nnc1SCC(=O)Nc1cc(Cl)ccc1C | i | ? | 21203* | -2 | 10 | -1
Cc1cc(C)c(NC2=NS(=O)(=O)c3ccccc32)c(C)c1 | -1 | ? | 22474* | -3 | 1 | -5
CCOC(=O)C1CCC(CN(Cc2ccccc2)S(=O)(=O)c2ccc([N+](=O)[O-])cc2)CC1 (stereo not given) | 0 | 0 | 2376 | 1 | -7 | -8
Nc1[nH]ncc1-c1ccc(Cl)cc1 | 1 | -1 | 4614 | -4 | -4 | -3
COc1ccc(OC)c(C2SCCN2S(C)(=O)=O)c1 (stereo not given) | i | 0 | 22914* | 1 | 4 | -1
O=C(CSc1nc2ccccc2[nH]1)NCCCn1ccnc1 | 0 | 1 | 16490* | 0 | 1 | 0
O=C(Nc1sccc1C(=O)NCc1ccco1)c1cccnc1 | -1 | ? | 16659* | 3 | -1 | -38
Cc1ccc(S(=O)(=O)Nc2ccc(S(=O)(=O)Nc3nccs3)cc2)cc1C | 0 | 1 | 3831 | 2 | -5 | -1
CCOc1ncccc1C(=O)OCC(=O)Nc1cc(C)ccc1C | 0 | -1 | 23113* | -4 | -1 | -11
O=c1[nH]c2ccccc2nc1/C=C/c1ccc(F)cc1 | 0 | 8 | 5620 | -1 | -8 | 849*
COc1ccc(N(CCOc2ccccc2)S(=O)(=O)c2ccccc2)cc1 | -1 | 0 | 5308 | ? | -5 | 0
CCOC(=O)c1cc(NC(=O)C2C3CCC(O3)C2C(=O)O)cc(C(=O)OCC)c1 (stereo not given) | i | -1 | 23079* | 2 | 0 | -4
CC(=O)Nc1ccc(OC(=O)c2cccs2)cc1 | i | ? | 16646* | -1 | -5 | -4
C[C@@H]1CN([C@H](C)CO)C(=O)CCCn2nncc2CO[C@@H]1CN(C)C(=O)NC1CCCCC1 | i | 0 | 3821 | 2 | -6 | 5
Cc1cc(N2CCN(C(=O)c3ccco3)CC2)n2nc(-c3cccc(Cl)c3)cc2n1 | -3 | ? | 16545* | 1 | 1 | 5
Cc1cc2cc(CN(CCCO)S(=O)(=O)c3cccc4nsnc34)c(=O)[nH]c2cc1C | 0 | 0 | 22386* | 2 | 2 | 9
COc1ccc(C2=NS(=O)(=O)N(C)C(C(=O)Nc3ccc4c(c3)OCO4)=C2)cc1OC | 0 | -1 | 4145 | -4 | -9 | 7
COCCNCCCOc1ccc(Cl)cc1Br | i | 1 | 2530 | -1 | 1 | -1
Cc1ccc(NC(=O)NCCCN2CCCC2=O)cc1 | 0 | 2 | 22287* | -2 | 1 | -1
CCOC(=O)c1c(NC(C)=O)sc2c(OCCN(CC)CC)c(Br)ccc12 | -2 | -1 | 4280 | 5 | 0 | 11
CCOC(=O)Cc1csc(NC(=O)c2ccoc2C)n1 | 0 | -2 | 23823* | -1 | -1 | -19
COC(=O)c1ccc(-n2nc(C(F)(F)F)c3c2-c2ccoc2CC3)cc1 | 0 | -1 | 4835 | -2 | 8 | -17
CCCN(CCC)CCSc1nc(O)c(C(C)C)c(=O)[nH]1 | 2 | ? | 18038* | -14 | 5 | 3

Assay outcomes as filed in PubChem BioAssay.
